# Screening results from PubChem.
# HT1080 IDH1KD tx – qHTS for induction of synthetic lethality in tumor cells producing 2HG: qHTS for the HT-1080-IDH1KD cell line | HT-1080 IDH1 knockdown viability, ATP luminescence, 48 h | Potency, µM (doses to about 46.1 µM), hits mostly cytotoxic | 360,000 compounds, 2% hits
#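 Knockdown cells (IDH1KD HT-1080) received compounds 2 h after plating at 750 cells/well and were kept 48 h at 37 °C in 5% FBS RPMI. A CellTiter-Glo luminescence read gave % activity for curve fitting.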
# ATXN viability – Viability Counterscreen for Primary qHTS for Inhibitors of ATXN expression; S2 cells (HEK-293 line with an ATXN2-luciferase reporter) viability, CellTiter-Fluor protease fluorescence, 24 h; Potency, µM (series often up to 56.7 µM), hits mostly cytotoxic; 400,000 compounds, 0.49% hits; AID 651635, 2014; note: nearly all actives have a fitted effect of over 40% in size
# ATXN2 expr inh – Primary qHTS for Inhibitors of ATXN expression. 360,000 compounds, 0.72% hits. Potency, µM (top dose mostly 57 µM), usual class: inhibitors. HEK-293 ATXN2-luciferase reporter, luminescence, 24 h. AID 1745845, 2022; note: nearly all actives have a fitted effect of over 55% in size
#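 ATXN2-luciferase reporter cells (luciferase flanked by upstream and downstream ATXN2 gene portions) were treated 24 h at 37 °C with compounds at up to 57 uM. SteadyGlo luminescence gave expression; GF-AFC fluorescence gave viability.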
# HT1080-NT tox – qHTS for induction of synthetic lethality in tumor cells producing 2HG: qHTS for the HT-1080-NT fibrosarcoma cell line; HT-1080-NT fibrosarcoma viability, CellTiter-Glo ATP luminescence, 48 h; Potency, µM (doses to about 46.1 µM), usual class: cytotoxic; 360,000 compounds, 1.6% hits;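 note: NT is the 2HG producing partner of a matched IDH1 knockdown line; nearly all actives have a fitted effect of over 55% in size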
#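 Fibrosarcoma NT cells, 750 per well in 5% FBS RPMI, were exposed to compound for 48 hours. Viability: CellTiter-Glo luminescence.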
# KB-3-1 cytotox – qHTS assay for MDR1-selective chemotherapeutics: Primary screen using the parental adenocarcinoma cell KB-3-1; AID 1347075, 2019; 400,000 compounds, 1.4% hits; KB-3-1 viability, CellTiter-Glo ATP luminescence, 72 h; Potency, µM (doses to about 46.1 µM), usual class: cytotoxic; note: nearly all actives have a fitted effect of over 60% in size
#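 Luminescent ATP read-out (CellTiter-Glo) measures survival of drug-naive KB-3-1 cells after 72 h compound exposure at 37 °C. Titration series was screened from lowest to highest concentration, with DMSO vehicle plates as background controls.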
# KB-V1 cytotox – qHTS assay for MDR1-selective chemotherapeutics: Primary screen using the drug-selected MDR subline cells KB-V1 | KB-V1 MDR cells viability, CellTiter-Glo, 72 h | Potency, µM (highest dose often 46.1 µM), usual class: cytotoxic | 400,000 compounds, 3.4% hits | AID 1347076, 2019; note: nearly all actives have a fitted effect of over 60% in size
#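 Cytotoxicity toward P-gp-expressing KB-V1 cells was determined as loss of CellTiter-Glo luminescence after 72 h at 37 degrees C. Compounds were tested in quantitative HTS format across a concentration range, with curves fitted to normalized data.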
# Hits are given with their value; n = inactive; u = inconclusive; x = not tested or not shown; ! = not active in a repeat; [ ] = remark or other dose. Most compounds without a hit are left out; they make up all but 6.2% or so of the library. Calls come from the whole dose curve; as a rule, active = well fitted curve in the direction sought with a large enough effect; inconclusive = small, poorly fitted or top-dose-only effect, or another doubt; inactive = no such curve, though single readings can be large; an effect the other way counts as inactive or inconclusive.
SMILES,HT1080 IDH1KD tx,ATXN viability,ATXN2 expr inh,HT1080-NT tox,KB-3-1 cytotox,KB-V1 cytotox
Cc1ccc(NC(=O)Nc2nnc(CSCCOc3ccc(Cl)cc3)s2)cc1,n,u,n,n,u,u
COc1ccc(OC)c(-c2oc3ccccc3c(=O)c2O)c1,u,n,n,u,n,n
COc1cc(O)c(C(CCN2CCCC(C)C2)c2ccc3c(c2)OCO3)c(OC)c1 (centres undefined),n,u,n,n,n,n
O=C1C=C(c2ccccc2)C[C@H](c2cccs2)[C@H]1n1nnc([N+](=O)[O-])n1,9.2µM,28µM,u,15µM,n,16µM
CCC(c1nnnn1-c1c(C)cccc1C)N1CCN(c2cccc(C(F)(F)F)n2)CC1 (centres undefined),n,n,n,n,u,n
COC(=O)c1cc2sccc2n1CC(=O)N1CCCc2ccccc21,n,u,n,n,n,n
O=C(Nc1ccncc1)c1sc2ccccc2c1Cl,n,n,n,n,n,8.2µM
COCCCNc1nnc(Cc2ccc(Cl)cc2)c(=O)[nH]1,u,u,x,0.92µM,u,n
COc1ccccc1NC(=O)c1ccc2oc(=O)c(S(=O)(=O)c3ccccc3)cc2c1,x,n,n,x,n,n
COc1ccc(N=c2cc(-c3ccc(O)cc3)oc3ccccc23)cc1,16.4µM,n,n[11.3 µM],14.6µM,u,u
Cc1cccc(-c2nc(S(=O)(=O)c3ccc(Cl)cc3)c(N3CCCCCC3)o2)c1,x,u,n,x,n,n
COCCOC(=O)c1[nH]c2c(c1C)C(=O)CC(c1ccccc1)C2 (centres undefined),1.3µM,u,n,1.6µM,0.92µM,0.73µM
Cc1ccccc1NC(=S)NC(=O)CCc1ccccc1,u,n,n,10µM,n,u
O=C(NCc1cccs1)c1nc2c(nnn2Cc2ccc(F)cc2)c(=O)[nH]1,u,n,n,n,n,23.1µM
COc1ccc(NC(=O)CSc2nc3c(oc4ccccc43)c(=O)n2-c2ccccc2)cc1OC,x,18µM,n,x,n,n
CC(=O)c1cccc(NC(=O)CCS(=O)(=O)c2cc(Br)cc3c2N(C(=O)C2CC2)CC3)c1,x,n,n,x,n,n
CCOC(=O)C1CCCN(C(=O)C2c3ccccc3Oc3ccccc32)C1 (centres undefined),n,u,n,n,n,12µM
Cc1sc2ncnc(NCc3ccco3)c2c1C,n,n,u,n,6.51µM,2.59µM
CCN(c1ccccc1)S(=O)(=O)c1ccc(Cl)c(NC(=O)CNC(C)c2ccccc2)c1 (centres undefined),n,n,n,n,u,16µM
c1ccc(-c2ccc(OCCCNC3CCCC3)cc2)cc1,18.4µM,n,n[11.3 µM],14.6µM,u,n
Cc1ccc(C(C)NC(=O)/C(C#N)=C\c2c(C)[nH]c3ccccc23)cc1 (centres undefined),u,n,n,u,n,12µM
COCCNc1nc(NCc2ccccc2)nc2ccsc12,n,n,n,n,n,u
O=C(NCc1ccc(Cl)cc1)N1CCN(Cc2ccccc2)CC1,u,n,x,n,u,16µM
Clc1ccc(OCc2nc(-c3ccccn3)n[nH]2)cc1,10µM,u,u,u,u,4.6µM
COc1cc2oc(=O)cc(-c3ccc(-c4ccc(OC(F)(F)F)cc4)cc3)c2c(OC)c1OC,n,n,n,n,n,n
SMILES,HT1080 IDH1KD tx,ATXN viability,ATXN2 expr inh,HT1080-NT tox,KB-3-1 cytotox,KB-V1 cytotox
CC1CCc2c(sc3nc(C4CC4)nc(N4CCN(C(=O)c5ccco5)CC4)c23)C1 (centres undefined),23.1µM,u,u,u,u,u
Cc1ncc2c(c1CNS(=O)(=O)N(C)C)CCN(C(=O)/C=C/c1ccccc1Cl)C2,x,n,x,x,x,x
CC(=Nc1ccccc1)C1=C(O)C(CC(C)C)NC1=O (centres undefined),n,n,n,n,n,23.1µM
COc1ccc(CCNCc2c(C(=O)O)c(C)n(Cc3cccc(Cl)c3)c2C)c(OC)c1OC,x,n,n,x,n,n
COc1cccc(-n2nc(C#N)c(Cl)cc2=O)c1,14.6µM,31.6µM,22.4µM,9.2µM,u,n
Cc1oc(-c2ccc(Cl)cc2)nc1CN1CCCC(C(=O)NCCCN2CCOCC2)C1 (centres undefined),u,n,n,n,u,18.4µM
CC(=O)Oc1ccc(N(C(C)=O)S(=O)(=O)c2ccccc2)c2ccccc12,n,n,x,u,n,n
Cc1ccc2[nH]c(CSc3nnc(NC(=O)c4ccccc4C)s3)cc(=O)c2c1,x,n,n,x,n,n
CC1CCN(CCOc2ccccc2-c2ccccc2)CC1,n,n,n,n,n,n
Nc1c(C(=O)Nc2ccc(C(=O)O)cc2)sc2nc3c(cc12)CCCC3,x,n,n,x,n,n
O=C(O)c1cccc(NC(=O)c2ccccc2)c1,n,n,n,n,n,u
COc1cc(=O)n2c(c1C(=O)N(C)Cc1nonc1C)CCN(Cc1cc(C)ccc1C)CC2,x,n,x,x,x,x
Cc1ccc(C)c(S(=O)(=O)N2CCCCC2CCNC(=O)C(=O)NCCc2ccco2)c1 (centres undefined),n,u,n,n,n,n
COc1ccc(-c2noc(CSc3nnc(Cc4ccccc4)n3-c3ccc(Cl)cc3)n2)cc1,u,u,n,u,n,12µM
CCCCN(C)CCNC(=S)Nc1ccc2nc(N3CCN(CC)CC3)cc(C)c2c1,29µM,u,u,18µM,n,n
Cc1nc(-c2cccc(NC(=O)Cc3ccccc3)c2)cs1,n,n,n,n,n,16.4µM
CCCCCCN1CCN(C2CN(Cc3cn(Cc4ccc(C)cc4)nn3)S(=O)(=O)C2)CC1 (centres undefined),23µM,n,n,n,n,u
CCOc1ccc(C(=O)Nc2ccc(OCc3cc(=O)n4cccc(C)c4n3)cc2)cc1,x,x,x,x,n,n
O=[N+]([O-])c1ccc(O)c2ncccc12,16µM,13µM!,10µM,6.5µM,u,u
CCn1c(COc2ccccc2)nnc1SCC(=O)Nc1cc(OC)ccc1OC,n,n,n,n,n,13µM
N=c1n(CCN2CCCCC2)c2ccccc2n1CC(=O)c1ccc(Cl)c(Cl)c1,21µM,n,u,21µM,u,u
Nc1ccc(C(=O)OCC(=O)Nc2ccc3c(c2)OCO3)cc1[N+](=O)[O-],n,n,n,n,n,n
CCc1cc2ccc(C)cc2nc1SCC(=O)Nc1cc(C)on1,n,n,n,n,n,n
COc1cc(-c2noc(C)c2C#CC2(N)CCCCC2)cc(OC)c1OC,n,n,n,n,u,21µM!
Cc1csc(NC(=O)C2CCN(S(=O)(=O)c3ccccc3F)CC2)n1,n,n,n,n,n,15µM
COc1ccc(-c2nnc(NC(=O)c3ccc4c(c3)OCCO4)o2)cc1,n,n,n,n,n,n
